# Source: PubChem BioAssay
# Activity calls are given as the source filed them.
# How the values were obtained:
# Albumin (Bos taurus) = Albumin (Bos taurus) (UniProt P02769); assay: bovine serum albumin binders on microarray, profiling panel, artefact control for SMM control protein annotation, biochemical, small-molecule microarray, Alexa647 label, 635/667 nm fluorescence (AID 1118); conditions: BSA-A647 binding, fluorescence 635 nm, higher = more signal;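 further: score merges 667 nm emission intensity and signal-to-noise per printed compound spot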
# Chain of Albumin (Bos taurus) (P02769 whole entry, looked up): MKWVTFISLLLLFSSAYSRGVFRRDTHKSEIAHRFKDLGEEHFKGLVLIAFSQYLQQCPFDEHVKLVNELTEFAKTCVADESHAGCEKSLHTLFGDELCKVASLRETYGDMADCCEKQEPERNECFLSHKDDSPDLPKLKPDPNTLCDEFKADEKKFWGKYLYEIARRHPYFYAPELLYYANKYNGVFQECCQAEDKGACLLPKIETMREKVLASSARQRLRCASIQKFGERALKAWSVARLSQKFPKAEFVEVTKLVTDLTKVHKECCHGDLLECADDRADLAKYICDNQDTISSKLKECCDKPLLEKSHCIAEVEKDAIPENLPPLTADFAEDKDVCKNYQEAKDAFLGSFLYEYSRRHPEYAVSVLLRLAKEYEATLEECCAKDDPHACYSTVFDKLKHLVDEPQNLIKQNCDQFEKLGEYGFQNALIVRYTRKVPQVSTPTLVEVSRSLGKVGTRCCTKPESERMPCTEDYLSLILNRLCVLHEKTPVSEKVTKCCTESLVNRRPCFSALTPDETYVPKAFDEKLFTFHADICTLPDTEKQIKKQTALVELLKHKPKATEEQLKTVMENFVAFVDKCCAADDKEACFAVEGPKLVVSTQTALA
# [1] = small-molecule microarray binders of probe aXIP, primary screen, biochemical, NeuroSMM set, 635/667 nm fluorescence (AID 1119); conditions: higher = more signal, called active from +8 up or from −8 down;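 further: probe is the protein aXip251-270 applied at 1 µg/mL to compound-printed slides; binding of probe to printed compounds measured as 667 nm fluorescence plus signal to noise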
# [2] = small-molecule binders of probe aNOTCH3, primary screen, biochemical, small-molecule microarray, 635/667 nm fluorescence (AID 1120); conditions: higher = more signal;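 further: probe is a biotin-tagged antibody raised against NOTCH3 rather than NOTCH3 protein; score merges spot fluorescence near 667 nm with spot signal to noise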
# [3] = small-molecule binders of probe aNOTCH2, primary screen, biochemical, small-molecule microarray, 635/667 nm fluorescence (AID 1121); conditions: higher = more signal;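 further: score merges feature fluorescence read at 667 nm with its signal to noise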
# [4] = molecular target: Carbonic anhydrase 2 (Homo sapiens) (UniProt P00918); assay: CAII small-molecule binders, profiling panel, biochemical, small-molecule microarray, Alexa647-labelled CAII (AID 1122); conditions: CAII-A647 binding fluorescence, higher = more signal
# [5] = COS7 lysate on small-molecule microarray, probe aHis, 635 nm (AID 1123); conditions: COS7 cell lysate, fluorescence, higher = more signal;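 further: z-score combines 667nm fluorescence intensity with signal-to-noise per printed compound spot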
# [6] = compound binding in COS7 lysate, probe aLAP1, primary screen, cell lysate, small-molecule microarray (AID 1124); conditions: probe aLAP1, fluorescence, higher = more signal;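 further: lysate comes from COS7 cells expressing LAP1 and is applied at 0.3 µg/mL; score merges spot fluorescence near 667 nm with signal-to-noise over triplicate slides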
# Sam68 (KHDRBS1) = assay: Sam68 small-molecule binders, primary screen, biochemical, small-molecule microarray, 635 nm fluorescence (AID 1125); conditions: small-molecule microarray binding, higher = more signal;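 further: score merges 667 nm channel intensity with signal to noise over triplicate slides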
# [7] = tested on: Chordin-like protein 2 (CHRDL2); assay: CHRDL2 small-molecule binders, primary screen, biochemical, small-molecule microarray, 635 nm fluorescence (AID 1126); conditions: small-molecule microarray binding, fluorescence 635 nm; higher = more signal;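 further: printed compound slides probed with Chrdl2 protein at 4 µg/mL for 1 h at 4 C; score merges 667 nm emission intensity with signal to noise over three replicate slides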
# [8] = molecular target: Concanavalin-A (Canavalia ensiformis) (UniProt P02866); assay: ConA small-molecule binders, primary screen, artefact control for SMM control protein annotation, biochemical, small-molecule microarray, Alexa647 label, 635 nm (AID 1127); conditions: ConA-A647 binding fluorescence, higher = more signal;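 further: z combines 667 nm emission intensity with signal-to-noise across three replicate slides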
# Chain of Concanavalin-A (Canavalia ensiformis) (P02866 whole entry, looked up): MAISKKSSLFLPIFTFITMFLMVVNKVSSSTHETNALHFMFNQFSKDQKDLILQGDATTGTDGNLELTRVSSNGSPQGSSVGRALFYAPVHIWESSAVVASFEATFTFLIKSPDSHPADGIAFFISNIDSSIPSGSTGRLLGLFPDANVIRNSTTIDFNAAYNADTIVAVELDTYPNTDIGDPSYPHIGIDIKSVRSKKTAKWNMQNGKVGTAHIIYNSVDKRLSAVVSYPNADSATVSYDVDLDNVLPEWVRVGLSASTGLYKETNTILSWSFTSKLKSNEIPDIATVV
# [9] = anti-His antibody binders, primary screen, artefact control for SMM control protein annotation, biochemical, small-molecule microarray, 635 nm fluorescence (AID 1128); conditions: anti-His Alexa647 antibody binding, higher = more signal;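 further: score merges feature fluorescence with signal-to-noise for each printed compound spot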
# [10] = tested on: Human papillomavirus type 1a E7 protein (residues 1-88); assay: HPV1a E7 small-molecule binders, primary screen, biochemical, small-molecule microarray, residues 1-88, 635 nm (AID 1129); conditions: small-molecule microarray binding, fluorescence 635 nm; higher = more signal
# [11] = molecular target: Focal adhesion kinase 1 (Homo sapiens) (UniProt Q05397); assay: small-molecule microarray binders of FAK, primary screen, biochemical, 635/667 nm fluorescence, BSA, DTT (AID 1130); conditions: PTK2 binding, 635 nm fluorescence, higher = more signal;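 further: composite of spot emission at 667 nm and signal to noise over triplicate slides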
# Chain of Focal adhesion kinase 1 (Homo sapiens) (Q05397 whole entry, looked up): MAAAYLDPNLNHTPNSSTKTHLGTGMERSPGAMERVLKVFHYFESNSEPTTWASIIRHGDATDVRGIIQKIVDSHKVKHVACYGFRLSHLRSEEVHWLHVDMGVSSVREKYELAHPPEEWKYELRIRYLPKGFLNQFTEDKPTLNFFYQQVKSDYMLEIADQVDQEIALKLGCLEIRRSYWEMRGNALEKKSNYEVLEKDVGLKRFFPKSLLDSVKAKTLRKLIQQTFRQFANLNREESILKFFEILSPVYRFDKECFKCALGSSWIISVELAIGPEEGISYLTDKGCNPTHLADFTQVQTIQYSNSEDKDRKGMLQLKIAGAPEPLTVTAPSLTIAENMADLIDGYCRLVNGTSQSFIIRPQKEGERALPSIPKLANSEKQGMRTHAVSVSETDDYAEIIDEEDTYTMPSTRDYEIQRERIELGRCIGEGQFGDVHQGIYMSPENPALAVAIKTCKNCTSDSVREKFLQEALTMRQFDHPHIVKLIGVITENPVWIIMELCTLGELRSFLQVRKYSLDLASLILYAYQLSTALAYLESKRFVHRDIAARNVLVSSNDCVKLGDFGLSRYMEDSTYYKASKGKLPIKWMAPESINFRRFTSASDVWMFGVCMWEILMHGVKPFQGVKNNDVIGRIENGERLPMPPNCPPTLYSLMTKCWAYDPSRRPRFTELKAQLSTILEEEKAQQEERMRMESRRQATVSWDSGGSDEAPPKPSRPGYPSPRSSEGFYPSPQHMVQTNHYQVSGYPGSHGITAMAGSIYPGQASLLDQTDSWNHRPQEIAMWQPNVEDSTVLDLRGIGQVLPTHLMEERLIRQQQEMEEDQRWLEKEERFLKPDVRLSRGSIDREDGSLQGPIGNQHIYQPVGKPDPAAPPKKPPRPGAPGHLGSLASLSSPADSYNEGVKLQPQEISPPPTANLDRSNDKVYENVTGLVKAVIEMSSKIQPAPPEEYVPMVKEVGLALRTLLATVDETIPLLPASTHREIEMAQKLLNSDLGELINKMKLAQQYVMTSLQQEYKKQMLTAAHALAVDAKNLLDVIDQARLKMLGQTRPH
# [12] = tested on: Fibrinogen (Alexa647-labelled); assay: fibrinogen binders on compound microarrays, profiling panel, artefact control for SMM control-protein annotation, biochemical, small-molecule microarray, 635/667 nm fluorescence (AID 1131); conditions: fibrinogen-A647 binding fluorescence, higher = more signal;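 further: z-score merges 667 nm fluorescence with per-spot signal-to-noise over triplicate slides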
# [13] = molecular target: Follistatin (Homo sapiens) (UniProt P19883); assay: follistatin binders on small-molecule microarrays, primary screen, biochemical, small-molecule microarray, 635/667 nm fluorescence (AID 1132); conditions: FST binding, 635 nm fluorescence, higher = more signal
# Chain of Follistatin (Homo sapiens) (P19883 whole entry, looked up): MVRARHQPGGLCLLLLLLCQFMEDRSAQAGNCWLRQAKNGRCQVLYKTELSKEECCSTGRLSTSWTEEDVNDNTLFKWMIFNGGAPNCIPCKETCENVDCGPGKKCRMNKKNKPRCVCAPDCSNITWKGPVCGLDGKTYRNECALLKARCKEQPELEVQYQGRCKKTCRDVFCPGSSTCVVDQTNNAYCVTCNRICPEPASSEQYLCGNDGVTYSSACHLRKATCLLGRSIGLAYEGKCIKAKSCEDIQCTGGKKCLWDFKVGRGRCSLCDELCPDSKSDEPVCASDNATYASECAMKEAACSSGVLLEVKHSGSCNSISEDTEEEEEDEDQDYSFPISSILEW
# [14] = molecular target: Fibroblast growth factor 2 (Homo sapiens) (UniProt P09038); assay: FGF2 binders on small-molecule microarrays, primary screen, biochemical, small-molecule microarray, 635/667 nm fluorescence (AID 1133); conditions: small-molecule microarray binding, FGF2, fluorescence 635/667; higher = more signal
# Chain of Fibroblast growth factor 2 (Homo sapiens) (P09038 whole entry, looked up): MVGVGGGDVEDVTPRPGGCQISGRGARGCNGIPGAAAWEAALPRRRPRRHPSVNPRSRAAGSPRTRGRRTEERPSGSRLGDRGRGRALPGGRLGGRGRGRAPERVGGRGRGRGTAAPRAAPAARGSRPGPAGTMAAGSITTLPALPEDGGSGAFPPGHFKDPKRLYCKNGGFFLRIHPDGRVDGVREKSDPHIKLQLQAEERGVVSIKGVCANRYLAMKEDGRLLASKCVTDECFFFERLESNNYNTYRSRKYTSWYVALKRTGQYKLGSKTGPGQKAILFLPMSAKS
# [15] = mitochondrial membrane potential change in A549 cells, profiling panel, cell-based, JC-1 fluorescence, basal, 24 h, 100 nL (AID 1138); conditions: higher = more signal;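 further: A549 lung adenocarcinoma cells under basal conditions with no added stimulus; test concentration not given here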
# Lefty1 = Lefty1 binders on small-molecule microarrays, primary screen, biochemical, small-molecule microarray, 635/667 nm fluorescence (AID 1139); conditions: small-molecule microarray binding, fluorescence 635/667; higher = more signal
# [16] = tested on: wheat germ agglutinin (Triticum aestivum), Alexa647-labelled; assay: wheat germ agglutinin binders on compound microarrays, profiling panel, artefact control for SMM control-protein annotation, biochemical, small-molecule microarray, 635/667 nm fluorescence (AID 1140); conditions: WGA-A647 binding, 635 nm fluorescence, higher = more signal;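 further: score merges 667 nm feature emission with signal to noise over triplicate slides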
# [17] = molecular target: Luciferin 4-monooxygenase (Photinus pyralis) (UniProt P08659); assay: firefly luciferase enzyme inhibitors, primary screen, biochemical, luminescence, purified enzyme, 2006 set (AID 1141); conditions: SteadyGlo luminescence, 30 min, higher = more signal, called active from +8 up or from −8 down;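 further: cell-free assay with purified firefly luciferase at 100 ng per well in PBS; test concentration not given here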
# Chain of Luciferin 4-monooxygenase (Photinus pyralis) (P08659 whole entry, looked up): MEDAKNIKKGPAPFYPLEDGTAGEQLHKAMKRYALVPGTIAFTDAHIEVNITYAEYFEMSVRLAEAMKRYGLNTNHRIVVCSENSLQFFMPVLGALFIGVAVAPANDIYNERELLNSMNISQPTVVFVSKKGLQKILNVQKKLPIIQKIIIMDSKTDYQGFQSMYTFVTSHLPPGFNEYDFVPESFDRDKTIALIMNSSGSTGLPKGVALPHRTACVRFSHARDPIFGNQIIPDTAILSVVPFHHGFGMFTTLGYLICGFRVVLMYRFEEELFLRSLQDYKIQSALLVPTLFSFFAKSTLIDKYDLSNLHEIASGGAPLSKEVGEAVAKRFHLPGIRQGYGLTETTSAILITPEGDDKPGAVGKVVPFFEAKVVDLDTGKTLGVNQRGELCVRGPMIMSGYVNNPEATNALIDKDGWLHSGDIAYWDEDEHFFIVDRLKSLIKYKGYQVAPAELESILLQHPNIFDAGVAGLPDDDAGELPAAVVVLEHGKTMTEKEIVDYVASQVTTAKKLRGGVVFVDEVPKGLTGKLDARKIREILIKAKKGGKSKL
Compound,composite z-score (Albumin (Bos taurus)),composite Z-score [1],composite z-score [2],composite z-score [3],composite z-score [4],composite z-score [5],composite z-score [6],composite z-score (Sam68 (KHDRBS1)),composite z-score [7],composite z-score [8],composite z-score [9],composite z-score [10],composite z-score [11],composite z-score [12],composite z-score [13],composite z-score [14],z-score [15],composite z-score (Lefty1),composite z-score [16],z-score [17]
CO[C@H]1O[C@H](CO)[C@@H](OC(=O)Nc2ccccc2)[C@H](OC(=O)Nc2ccc3c(c2)OCO3)[C@@H]1OC(=O)Nc1ccc2c(c1)OCO2,0.536,0.741 (inactive),0.0459,-0.101,0.655,2.17,0.759,1.3,-0.17,1.12,2.53,1.2,1.02,0.771,0.87,0.0385,1.18,0.563,1.21,-5.6 (inactive)
C=CCNC(=O)[C@@H]1[C@H]2C(=O)O[C@H](c3ccccc3)[C@H](c3ccccc3)N2[C@H](c2ccc(OCCO)cc2)[C@@]12C(=O)N(C(=O)OCCOC)c1ccc(C#CC3(O)CCCCCC3)cc12,0.801,1.7 (inactive),0.353,-0.0502,0.572,1.5,0.568,1.3,-0.0335,1.07,0.166,1.2,0.262,0.827,1.18,0.833,-1,0.326,1.15,-2.35 (inactive)
O=C1C2C=CC(C(O)c3ccccc3)N(n3cnnc3)C2C(=O)N1Cc1ccccc1 (stereo not given),0.878,0.0912 (inactive),0.0562,-0.0136,0.565,0.775,-0.333,-0.493,0.0921,0.161,0.0968,0.561,0.321,0.249,0.438,-0.0128,0.348,-0.497,-0.164,-1.55 (inactive)
C[N+](C)(C)CCCC[C@@H]1NC(=O)[C@H]2C[C@@H](C(=O)NCc3ccc(F)cc3)[C@@H](c3cccc(OCCO)c3)N2C1=O,0.392,1.57 (inactive),-0.0328,-0.179,0.811,1.48,0.633,1.15,0.864,1.08,1.02,0.431,1.05,0.14,1.46,1.85,1.3,1.07,0.0979,-0.908 (inactive)
CO[C@H]1COC(=O)CC=C[C@H](C)[C@@H](OC)COC(=O)[C@H](Cc2ccccc2)NC(=O)CC=C[C@@H]1C,-2.12,0.699 (inactive),-0.132,-0.0743,-0.961,-0.566,-0.287,-0.777,1.46,-2.53,-1.1,-2.59,0.264,-1.23,1.42,1.34,1.39,1.59,-0.324,-1.06 (inactive)
COc1cc([C@@H]2N[C@H](C(=O)O)Cc3c2[nH]c2ccccc32)cc(OC)c1OC,0.1,-0.651 (inactive),0.059,-0.089,-0.0165,-0.0553,0.238,0.0713,0.475,0.245,0.386,0.431,0.161,0.514,0.275,0.254,0.559,0.531,0.373,-0.538 (inactive)
NC(=O)NCC#Cc1ccc2c(c1)[C@]1(C(=O)N2)[C@H](C(N)=O)[C@H]2C(=O)O[C@H](c3ccccc3)[C@H](c3ccccc3)N2[C@@H]1c1ccccc1OCCO,0.284,0.0219 (inactive),0.121,-0.0762,0.175,0.841,0.519,0.978,0.543,0.936,-0.22,1.01,-0.0788,0.543,1.23,0.66,-0.525,0.472,0.174,0.171 (inactive)
Cc1ccc(S[C@]2(C(=O)NCCCN(C)C)CC(=O)N(Cc3ccccc3)[C@@H]2c2ccc(CO)cc2I)cc1,0.717,0.35 (inactive),0.0762,-0.0771,0.688,2,0.755,-0.381,-0.855,0.362,0.412,-0.0835,0.152,0.233,-0.143,-1.33,3.68,-0.892,0.876,-0.0307 (inactive)
Cc1ccc(S[C@]2(C(=O)O)CC(=O)N(Cc3cc(C(F)(F)F)cc(C(F)(F)F)c3)[C@@H]2c2ccc(CO)cc2I)cc1,0.372,1.54 (inactive),-0.243,-0.154,0.0858,0.0199,-0.439,0.456,-1.02,0.226,-0.339,-0.664,0.0035,-1.56,-0.251,-0.325,-0.603,-0.89,-1.09,-1.3 (inactive)
C=C(CCCC)/C(=C/C[C@@H](OC(=O)c1ccncc1)c1ccc(CO)o1)c1cnc2ccccc2c1,0.667,1.04 (inactive),0.382,0.0626,0.956,2.33,0.405,1.31,1.45,1.18,1.24,0.723,1.64,0.878,1.46,1.69,0.146,1.65,1.22,-3.5 (inactive)
C=CC[C@@]1(C(=O)N2CCOCC2)N=C(c2ccc(OCCCO)cc2)O[C@@H]1c1ccccc1,0.18,0.0379 (inactive),-0.223,-0.327,0.716,2.17,-0.108,-0.157,-0.796,-0.226,0.805,1.19,1.57,-0.0135,-0.338,-0.355,1.89,-1.02,0.868,-0.871 (inactive)
Cc1cc(C)c(C(O)C2C=CC3C(=O)N(C)C(=O)C3N2N2CCCCC2)c(C)c1 (stereo not given),0.477,1.16 (inactive),0.364,0.192,0.74,1.81,0.83,1.29,0.245,1.15,2.16,1.18,-0.193,0.985,1.28,0.994,0.85,-0.0675,0.799,0.915 (inactive)
O=C1C2C=CC(C(O)C(c3ccccc3)c3ccccc3)N(Nc3ccc([N+](=O)[O-])cc3)C2C(=O)N1c1ccccc1 (stereo not given),0.751,-0.214 (inactive),0.272,-0.115,0.733,3.13,0.953,1.33,0.0427,1.17,1.79,1.24,0.248,0.953,1.04,-0.255,-0.351,0.35,1.28,1.66 (inactive)
COCCOC(=O)N1C(=O)[C@@]2(c3cc(C#CC4=CCCCC4)ccc31)[C@H](c1ccc(O)cc1)N1[C@H](c3ccccc3)[C@H](c3ccccc3)OC(=O)[C@H]1[C@@H]2C(=O)N1CCCCCCC1,-0.645,1.69 (inactive),0.112,-0.122,0.425,0.129,0.135,1.29,0.729,1.12,0.31,1.15,1.45,0.694,1.23,1.22,1.99,1.12,0.576,-1.72 (inactive)
O=C1NC(=O)C2C1C=CC(C(O)C=Cc1ccc([N+](=O)[O-])cc1)N2Nc1ccccn1 (stereo not given),-0.0573,1.28 (inactive),0.0104,0.0337,0.863,1.4,1.07,-0.257,1.39,0.367,2.75,0.235,-0.0708,0.123,0.637,1.92,0.361,0.509,0.551,-1.07 (inactive)
[N-]=[N+]=NCc1ccccc1C[C@@]1(C(=O)N2CCOCC2)N=C(c2ccc(OCCCO)cc2)O[C@@H]1c1ccccc1N=[N+]=[N-],1.02,-0.188 (inactive),0.402,0.0753,0.771,2.48,0.358,1.3,-1.07,1.18,1.8,1.22,0.662,0.9,1.12,0.267,1.4,-0.123,1.37,-8.34 (active)
C[C@@H]1NC(=O)[C@H](Cc2ccccc2)NC(=O)[C@@]23C(=O)N[C@@H](Cc4ccccc4)C2[C@H](C)[C@@]2(C)O[C@H]2C3/C=C/C/C=C\CNC1=O (stereo not given in full),0.0296,0.0437 (inactive),-0.0996,0.364,0.82,-0.741,-0.634,-0.276,0.399,-0.265,0.0093,-1.79,-0.524,-0.89,0.216,0.0447,-0.0521,0.256,-0.906,-0.0116 (inactive)
